SUMO Mot1 rescue = yeast Mot1-301 growth rescue at high temperature, primary screen, SUMOylation pathway inhibitor project, S. cerevisiae, ATP luminescence, 38.5C. S. cerevisiae Mot1-301 growth rescue; percent above DMSO median, 100 means doubled. growth rescue, % at 18.8 µM. 320,000 compounds, 1% hits. AID 2716, 2010;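 active = every valid replicate shows activation above 250% relative to neutral control wells; inactive = the rest, any valid replicate at or below 250%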;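 also: OY570 slx delta 5 strain wells were the positive control but not used for scaling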
Efflux pump mplx = inhibitors of Candida efflux pumps in yeast, primary screen, S. cerevisiae, Nile Red, multiplex; S. cerevisiae Candida pump triplex; inhibition, % at 10 µM; 330,000 compounds, 0.44% hits; AID 485275, 2010;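 active = plate passing quality check with inhibition over a set limit, or well fluorescence over plate mean plus 4 SD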;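 also: Nile Red retained in pooled yeast measured as flow cytometry median fluorescence; 0% = buffer negative control and 100% = Enniatin B positive control; higher means more Nile Red kept so more efflux inhibition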
SKN-1 block = suppressors of acrylamide-induced Pgst-4::GFP reporter in worms, primary screen, SKN-1 inhibitor project, whole organism, uHTS, GFP/RFP fluorescence ratio, strain VP596. C. elegans VP596 Pgst-4::GFP/RFP ratio, 24 h. inhibition, % at 21.8 µM. 360,000 compounds, 0.49% hits. AID 624304, 2012;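 active = interference check ratio from 0.5 to 1.5 plus GFP to RFP signal ratio inhibition reaching or exceeding a fixed threshold, cut at about 30% in these data, passing the limit was not always enough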
sPLA2-III inh = human group III sPLA2 inhibitors, primary screen, biochemical, QFRET, BODIPY PC-A2 liposome substrate; QFRET BODIPY PC-A2 liposome hydrolysis, fluorescence; 370,000 compounds, 0.56% hits; inhibition, % at 12.2 µM; AID 743126, 2013;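 active = inhibition above mean plus 3 SD of compounds lying within the high and low control bounds, cut at about 19% in these data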;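 also: 0% = median of test compound wells and 100% = no enzyme DMSO wells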
Target sequence (Q9NZ20 whole entry, looked up): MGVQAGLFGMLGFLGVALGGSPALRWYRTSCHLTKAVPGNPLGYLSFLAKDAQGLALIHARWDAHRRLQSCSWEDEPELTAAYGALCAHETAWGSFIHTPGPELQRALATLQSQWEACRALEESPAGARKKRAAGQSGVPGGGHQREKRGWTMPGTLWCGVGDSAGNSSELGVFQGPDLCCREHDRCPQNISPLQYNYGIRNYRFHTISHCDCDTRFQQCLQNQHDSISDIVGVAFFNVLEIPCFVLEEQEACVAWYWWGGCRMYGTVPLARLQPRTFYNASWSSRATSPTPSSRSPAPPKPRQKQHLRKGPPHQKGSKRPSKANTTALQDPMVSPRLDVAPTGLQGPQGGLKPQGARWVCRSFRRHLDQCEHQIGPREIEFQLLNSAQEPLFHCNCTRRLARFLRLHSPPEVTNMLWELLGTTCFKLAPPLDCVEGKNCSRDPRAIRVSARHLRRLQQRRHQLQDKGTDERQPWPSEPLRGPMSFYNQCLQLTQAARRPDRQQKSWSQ
Mot1 SUMO dose = growth restoration of Mot1-301 yeast on galactose, dose response, SUMO pathway inhibitor project, whole organism, S. cerevisiae, ATP luminescence, cherry-picked samples | S. cerevisiae Mot1-301 galactose growth, 24 h; -100 = growth of slx-deleted rescue strain | growth activity, percent, % at 42 µM | 2,300 tested, under 10 active | shares compounds with SUMO Mot1 rescue;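 active = Signal drops as the depositor expects, and the fitted half-maximal dose is no more than ten times the top valid tested dose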;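 also: more negative values mean stronger growth rescue toward the control strain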
Active calls of the source: *. Sampled rows, rich in hits. Any-hit rate of the full collection: about 2.2%.

Screening CCC(=O)c1c[nH]c(C(=O)NCCCn2ccnc2)c1 returned SUMO Mot1 rescue active, Efflux pump mplx 0.2, SKN-1 block -3.9, sPLA2-III inh 4.9 and Mot1 SUMO dose 0.2.
Screening CCOC(=O)CSc1cc(C)nc2ccc(OC)cc12 returned SUMO Mot1 rescue 476.2*, Efflux pump mplx 0.4, SKN-1 block -1.7, sPLA2-III inh 7.2 and Mot1 SUMO dose -0.4.
C=C(C)Cn1c(N)cc(=O)nc1SCC(=O)Nc1cccc(C(F)(F)F)c1 was read as SUMO Mot1 rescue 412.9*, Efflux pump mplx 0.0, SKN-1 block -11.1, sPLA2-III inh -6.0 and Mot1 SUMO dose 0.2.
For O=C(/C=C/N1CCOCC1)c1cc2ccccc2o1 the results were SUMO Mot1 rescue -1.3, Efflux pump mplx -0.3, SKN-1 block -13.1 and sPLA2-III inh -3.4.
For O=C(O)CSc1ncnc2sc(-c3ccccc3)cc12 the results were SUMO Mot1 rescue 525.3*, Efflux pump mplx -0.1, SKN-1 block -19.6, sPLA2-III inh 7.4 and Mot1 SUMO dose -0.5.
Cc1ccc(/C=C/c2nc3ccccc3s2)s1 was read as SUMO Mot1 rescue 27.4, Efflux pump mplx 0.1, SKN-1 block -6.1 and sPLA2-III inh 3.9.
O=C(Nc1ccc2oc(-c3ccccc3F)nc2c1)c1ncn[nH]1 was read as SUMO Mot1 rescue active, Efflux pump mplx 0.0, SKN-1 block 26.5, sPLA2-III inh -34.3 and Mot1 SUMO dose 0.9.
O=C1CCN(CC2CCCCC2)C=C1C(=O)c1ccccc1 was read as SKN-1 block 3.1 and sPLA2-III inh 0.6.
Cc1cccc(OCCC(=O)Nc2ccc(F)c(F)c2)c1 was read as SUMO Mot1 rescue 380.3*, Efflux pump mplx 0.3, SKN-1 block 2.3, sPLA2-III inh -10.4 and Mot1 SUMO dose 0.0.
`CCOc1cc(C(=S)N2CCOCC2)ccc1OC(=O)c1ccc(C)cc1` gave SUMO Mot1 rescue 414.4*, Efflux pump mplx -0.2, SKN-1 block -2.8, sPLA2-III inh 6.6 and Mot1 SUMO dose -0.8.
C/C(CC1(O)C(=O)Nc2ccccc21)=N\O (configuration not stated) was read as SUMO Mot1 rescue 518.6*, Efflux pump mplx 0.1, SKN-1 block -10.9, sPLA2-III inh 1.1 and Mot1 SUMO dose -0.2.
Screening CC(C)C(NC(=O)c1ccccc1)C(=O)NCC(c1ccccc1)N(C)C (configuration not stated) returned SUMO Mot1 rescue active, Efflux pump mplx 0.0, SKN-1 block -1.8, sPLA2-III inh 0.3 and Mot1 SUMO dose -0.1.
CC1CCN(C(=O)c2ccc(CNS(=O)(=O)c3ccc(C(C)(C)C)cc3)cc2)CC1 was read as SUMO Mot1 rescue 13.8, Efflux pump mplx -0.2, SKN-1 block -4.3 and sPLA2-III inh -23.8.
`COCCn1c(C)cc(C(=O)CN2C(=O)NC3(CCCCCCC3)C2=O)c1C` gave SUMO Mot1 rescue 667.4*, Efflux pump mplx -0.1, SKN-1 block 4.8, sPLA2-III inh -25.5 and Mot1 SUMO dose 0.1.
COCc1nnc(NC(=O)CC(C)C)s1 was read as SUMO Mot1 rescue 644.0*, Efflux pump mplx 0.1, SKN-1 block -2.8, sPLA2-III inh 2.0 and Mot1 SUMO dose 0.4.
`COc1cc(S(=O)(=O)Nc2cccc3cn[nH]c23)c(OC)cc1C` gave SUMO Mot1 rescue -1.0, Efflux pump mplx 0.0, SKN-1 block -1.8 and sPLA2-III inh -13.1.
`COCc1[nH]nc2c1C(c1ccccc1)N(Cc1ccccc1)C2=O` (configuration not stated) gave sPLA2-III inh -17.9.
For COc1ccc(CN(CC(=O)NCC2CCCO2)C(=O)CCC(=O)Nc2cc(C)on2)cc1 (configuration not stated) the results were SUMO Mot1 rescue 391.7*, Efflux pump mplx -0.2, SKN-1 block -3.8, sPLA2-III inh 1.8 and Mot1 SUMO dose 0.6.
Screening CC(=O)Nc1sc2c(c1C(c1ccc(F)cc1)N1CCOCC1)CCCC2 (configuration not stated) returned SUMO Mot1 rescue 385.2*, Efflux pump mplx -0.1, SKN-1 block 2.4, sPLA2-III inh -3.6 and Mot1 SUMO dose -0.3.
CNC(=O)c1c(N)sc2c1CCCCC2 was read as SUMO Mot1 rescue -13.4 and Efflux pump mplx 0.0.
Screening Nc1[nH]c(C(=O)c2ccccc2)c(-c2ccc(Cl)cc2F)c1C(=O)NCCc1c[nH]c2ccccc12 returned sPLA2-III inh -57.8.
CCn1ccnc1CN(C)C(=O)CCc1nnc(CCCc2ccccc2)o1 was read as SUMO Mot1 rescue 7.7, Efflux pump mplx 0.2, SKN-1 block -1.9 and sPLA2-III inh 5.5.
COc1cc(-c2nnc(SCC#CCO)o2)cc(OC)c1OC was read as SUMO Mot1 rescue 966.6*, Efflux pump mplx 0.0, SKN-1 block -29.6, sPLA2-III inh -1.2 and Mot1 SUMO dose 0.6.
Screening COC(=O)[C@]12C[C@H](CC(=O)N3CCCC3)C(=O)N(Cc3ccccc3)C1=C[C@H](C(C)(C)C)O[C@@H]2C returned sPLA2-III inh -2.4.
Screening COC(=O)c1cc2c(c3c4ccccc4n(S(=O)(=O)c4cccc(C)c4)c13)C(=O)N(C)C2 returned sPLA2-III inh -0.9.
Screening CSc1ncnc2c1ncn2CCCNc1ccc(C)c(C)c1 returned SKN-1 block 2.4 and sPLA2-III inh 13.3.
c1ccc(-c2nc(NCc3ccco3)c3ccccc3n2)nc1 was read as SUMO Mot1 rescue 504.9*, Efflux pump mplx -0.1, SKN-1 block -6.4, sPLA2-III inh 6.0 and Mot1 SUMO dose -0.1.
For CCOC(=O)c1[nH]c2ccc(Br)cc2c1NC(=O)CCN1CCCC(C)(C)C1 the results were SUMO Mot1 rescue 215.2, Efflux pump mplx 0.5, SKN-1 block 7.4 and sPLA2-III inh -14.1.
`CCOC(=O)c1oc2ccccc2c1COC(=O)CNC(=O)c1cccc(C)c1` gave SUMO Mot1 rescue 984.1*, Efflux pump mplx -0.1, SKN-1 block -5.9, sPLA2-III inh -12.8 and Mot1 SUMO dose 0.1.

Screening data as filed in PubChem.
